We go through two molecules from PubChem BioAssay AID624122 (National Center for Advancing Translational Sciences (NCATS), 2012).

Activity calls are given as the source filed them.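 Rule for the calls: active = a dissociation constant for apoferritin binding could be measured by titration calorimetry; inconclusive = binding seen but dissociation constant not obtainable; inactive = no binding seen.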

Chain of Ferritin light chain (Equus caballus) (P02791 2-175 limits assumed): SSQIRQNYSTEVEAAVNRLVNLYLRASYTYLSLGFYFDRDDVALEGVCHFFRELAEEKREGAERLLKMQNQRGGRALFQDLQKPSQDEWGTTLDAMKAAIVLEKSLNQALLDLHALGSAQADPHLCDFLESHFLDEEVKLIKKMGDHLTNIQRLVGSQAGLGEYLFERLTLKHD

This experiment addresses Ferritin light chain (Equus caballus) (UniProt P02791). Nature of the experiment: Isothermal Titration Calorimetry Based Assay for Measurement of Binding Affinity to Apoferritin. The conditions noted are these: horse apoferritin. The source says: Anesthetic development has remained a largely empirical process. There are growing concerns about the cognitive effects of known general anesthetics and acceleration of the onset of neurodegenerative disease. The compounds' toxicity and multiple specific binding targets in the mammalian brain [4] has made them less attractive as drug leads. This isothermal titration calorimetry (ITC) assay is used to provide Kd binding affinity measurements for apoferritin, which is used here as a surrogate system to identify compounds with potential anesthetic properties. References: [1] S.L. Bianchi, T. Tran, C. Liu, S. Lin, Y. Li, J.M. Keller, R.G. Eckenhoff, and M.F. Eckenhoff, Brain and behavior changes in 12-month-old Tg2576 and nontransgenic mice exposed to anesthetics. Neurobiol Aging 29 (2008) 1002-10. Z. Xie, Y. Dong, U. Maeda, R.D. Moir, W. Xia, D.J. Culley, G. Crosby, and R.E. Tanzi, The inhalation anesthetic isoflurane induces a vicious cycle of apoptosis and amyloid beta-protein accumulation. J Neurosci 27 (2007) 1247-54. […]
In order to further triage primary hits identified from qHTS screen (AID 485281), ITC was utilized to evaluate direct binding signatures between filtered compounds and apoferritin and provide a complete thermodynamic characterization of selected compounds. […] Concentrations were then determined using absorption spectroscopy based on standards prepared in organic solvents. […]
The Kd is the equilibrium constant for the complex coming apart. As for `COc1ccc(-c2ccc(=O)n(CC(=O)NCc3ccco3)n2)cc1`, the Kd is 4.2 µM (active).
As for `Cc1ccc(-c2ccc(=O)n(CC(=O)NCCc3ccccc3)n2)cc1`, the figure is 8.2 µM (active).
